Drawing on ChEMBL document CHEMBL1201862, “PubChem BioAssay data set” (2004), this text covers Potency for 99 molecules.

Structures are written as SMILES. Out of some 400,000 compounds screened, about 2,100 (0.53%) were called active. Another 14% or so got no clear call; they are omitted. The sample holds actives, similar compounds and a random draw of the others, so the mix is not that of the screen. The rule behind the calls is not given here.

The target of the test is Ataxin-2 (Homo sapiens) (UniProt Q99700). Kind of test: qHTS for Inhibitors of ATXN expression. The format is functional.
Chain of Ataxin-2 (Homo sapiens) (Q99700 whole entry): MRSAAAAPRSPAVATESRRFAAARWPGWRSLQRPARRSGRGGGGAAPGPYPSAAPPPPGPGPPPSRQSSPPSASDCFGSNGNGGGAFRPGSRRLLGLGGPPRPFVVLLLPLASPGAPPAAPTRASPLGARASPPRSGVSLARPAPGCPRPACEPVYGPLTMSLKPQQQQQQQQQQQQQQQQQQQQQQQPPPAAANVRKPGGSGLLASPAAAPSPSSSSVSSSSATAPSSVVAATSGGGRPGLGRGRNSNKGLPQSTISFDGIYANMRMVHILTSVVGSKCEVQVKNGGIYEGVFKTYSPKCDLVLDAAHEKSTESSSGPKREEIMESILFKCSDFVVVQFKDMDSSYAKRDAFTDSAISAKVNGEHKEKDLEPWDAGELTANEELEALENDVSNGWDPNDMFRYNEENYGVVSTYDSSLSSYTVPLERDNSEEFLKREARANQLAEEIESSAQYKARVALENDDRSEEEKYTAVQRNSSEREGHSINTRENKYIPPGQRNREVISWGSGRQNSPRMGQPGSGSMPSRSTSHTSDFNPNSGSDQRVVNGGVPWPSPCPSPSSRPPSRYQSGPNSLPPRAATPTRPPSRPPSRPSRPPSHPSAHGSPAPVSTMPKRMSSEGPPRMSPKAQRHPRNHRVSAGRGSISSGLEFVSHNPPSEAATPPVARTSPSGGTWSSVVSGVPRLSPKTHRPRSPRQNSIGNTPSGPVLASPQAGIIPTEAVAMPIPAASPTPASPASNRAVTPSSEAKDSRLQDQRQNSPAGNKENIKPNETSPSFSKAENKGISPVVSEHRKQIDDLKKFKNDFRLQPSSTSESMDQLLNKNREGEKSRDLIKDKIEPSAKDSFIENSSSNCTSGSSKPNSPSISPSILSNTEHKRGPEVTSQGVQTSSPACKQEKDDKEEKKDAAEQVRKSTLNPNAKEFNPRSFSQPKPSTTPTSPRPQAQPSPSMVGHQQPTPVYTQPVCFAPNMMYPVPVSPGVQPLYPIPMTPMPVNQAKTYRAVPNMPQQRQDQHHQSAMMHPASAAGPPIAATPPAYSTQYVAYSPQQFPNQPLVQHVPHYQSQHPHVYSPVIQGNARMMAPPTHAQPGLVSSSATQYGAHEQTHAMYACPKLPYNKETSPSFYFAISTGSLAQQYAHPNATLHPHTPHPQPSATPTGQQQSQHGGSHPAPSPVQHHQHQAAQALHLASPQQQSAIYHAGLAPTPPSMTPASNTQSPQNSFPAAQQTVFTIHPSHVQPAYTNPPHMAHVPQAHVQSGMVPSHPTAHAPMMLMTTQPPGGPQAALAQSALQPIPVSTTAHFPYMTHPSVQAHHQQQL
In the case of `CN(/N=C/c1cc(Cl)cc(Cl)c1O)C(=S)NC(C)(C)C`, the Potency entry was “inactive”. Then `FC(F)(F)c1cc(-c2cccs2)nc2cc(-c3cccs3)nn12`, with “inactive”.

Turning to `N#Cc1c(N)n(CCc2ccc(F)cc2)c2nc3ccccc3nc12`, the Potency entry is “inactive”. As for `CCOc1ccc(C(=O)NCC(c2ccc(Cl)cc2)N2CCCCC2)cc1` (centres undefined), the Potency is 14.1 µM (active). The value for `COc1cc(C(=O)NN=C(S)Nc2ccc(S(N)(=O)=O)cc2)cc(OC)c1OC` was “inactive”; that for `Cc1ccc(Cn2cccc(-c3nc4ccccc4s3)c2=O)cc1` was “inactive”.

Take `COc1ccc2c(Sc3ccccc3)c(C(=O)N3CCC(C)CC3)[nH]c2c1`: the Potency is 39.8 µM (active). As to `COc1ccccc1Oc1ccc(N/C=C/C(=O)c2ccco2)cc1`, the Potency entry is “inactive”. For `CCOC(=O)Cc1c(C)c2c(O)cc(O)cc2oc1=O`, the Potency result was “inactive”. Then `CN(CC(=O)Nc1ccc(Cl)cc1)CC(=O)N1CCc2ccccc21`, with “inactive”; and `COc1cc(C(CC(=O)Nc2ccc(Cl)cn2)N2Cc3ccccc3C2=O)cc(OC)c1OC` (centres undefined), with “inactive”. Take `COc1ccc(-c2onc3ccc(C(C)=O)cc23)cc1`: the Potency entry was “inactive”. Then `COc1ccc(C(=O)Cn2c(C(C)=O)nc3ccccc32)cc1`, with 33.6 µM (active); and `COc1cccc2c1C(=O)c1c(O)c3c(c(O)c1C2=O)C[C@@](O)(C(=O)CO)C[C@@H]3O[C@H]1C[C@H](N)[C@@H](O)[C@H](C)O1`, with 8.91 µM (active).

Turning to `COC(=O)C1=CN(Cc2ccc(OC)c(OC)c2)C=C(C(=O)OC)C1c1cccs1`, the Potency result is “inactive”.

Take `COc1ccc(NS(=O)(=O)c2cc(NC(=O)c3cc(=O)c4ccccc4o3)ccc2OC)cc1`: the Potency entry is “inactive”. As to `c1ccc(-c2cn3c(n2)CCc2ccc4cccnc4c2-3)cc1`, the Potency was 39.8 µM (active).

Consider `Cc1cc2c(cc1C)C(=O)C(=O)N2`, for which the Potency result is “inactive”. Regarding `Cc1ccc(C(=O)OCC(=O)Nc2nc(-c3ccccc3)cs2)cc1NC(=O)c1ccco1`, the Potency result is “inactive”. Then `CCn1c(=N)c(C(=O)NCc2ccccc2)cc2c(=O)n3cc(C)ccc3nc21`, with “inactive”; and `C=CCSc1nc2ccccc2n2cnnc12`, with 39.8 µM (active); and `COc1ccc(N/C=C2/C(=O)N(c3cccc(C)n3)C(=O)c3ccccc32)c(OC)c1`, with “inactive”. `CCC(C(=O)NCCc1ccccc1OC)n1nc(C)c2c(C)n(-c3ccccc3)nc2c1=O` (centres undefined): the Potency result is “inactive”. The value for `COCC(=O)Nc1nc2n(n1)C(c1ccc(Cl)cc1)CC(c1ccc(OC)cc1)N2` (centres undefined) was “inactive”; that for `Cc1cccc(N/N=C(\C=O)C(=O)c2ccc(Br)cc2)c1` was 31.6 µM (active). The value for `Cc1cccn2c(=O)c3cc(C(=O)NCC4CCCO4)c(=N)n(Cc4cccnc4)c3nc12` (centres undefined) was “inactive”; that for `Cc1c(Cc2ccccc2)c(NCCCO)n2c(nc3ccccc32)c1C#N` was “inactive”. Then `CCCc1c(-c2ccccc2Br)ncn1Cc1ccccc1OC`, with 31.6 µM (active); and `Cc1cccc(C)c1OCC(O)CNC(C)c1ccccc1` (centres undefined), with “inactive”; and `COc1cccc(CN2C(=O)c3cccc(N)c3C2=O)c1`, with “inactive”. Regarding `COc1ccccc1NC(=O)c1sc2nc(-c3ccco3)ccc2c1N`, the Potency entry was “inactive”. The value for `CC(C)(C)SCCNS(=O)(=O)c1ccc(C#N)cc1` was “inactive”; that for `CCN(CC)c1ccc2cc(NC(=O)CCC(=O)O)c(=O)oc2c1` was “inactive”. The value for `CN(Cc1ccc(Cl)s1)C(=O)CCl` was 23.8 µM (active).

As for `CCN1CCCC1CNC(=O)c1ccc2c(c1)NC(=O)/C(=C\c1ccc(C)cc1)S2` (centres undefined), the Potency is 35.5 µM (active). The value for `O=C(CSc1ccccc1)NCCc1ccc(F)cc1` was “inactive”; that for `CCOc1ccccc1N(CC)C(=O)Cn1ncc2c1-c1ccccc1OC2` was 39.8 µM (active); that for `COc1cc(/C=C/c2nc(O)c3ccccc3n2)cc(Cl)c1O` was “inactive”. Then `COc1cc(/C=C(\C#N)c2nc3ccccc3[nH]2)ccc1OCc1ccccc1F`, with “inactive”.

`COc1ccc(CCNC2CCc3ccccc3C2)cc1` (centres undefined): the Potency entry was “inactive”. With `O=C(CCNC(=O)c1ccc([N+](=O)[O-])cc1)Nc1nccs1`, the Potency entry is “inactive”. Then `COc1ccc(/C=C2\C(=O)N(c3c(Cl)cc(Cl)cc3Cl)N=C2NC(=O)c2cccc([N+](=O)[O-])c2)cc1`, with 22.4 µM (active); and `O=C(O)c1ccccc1-c1ccccc1C(=O)Nc1ccc2c(c1)nc(O)c1ccccc12`, with “inactive”. Then `CC(C(=O)NC1CCCCC1)N(Cc1ccc(F)cc1)C(=O)c1snc(C(N)=O)c1N` (centres undefined), with “inactive”; and `Clc1cccc(N2CCN(Cc3nnc(-c4ccccc4)o3)CC2)c1`, with “inactive”.

As to `CNC(=O)c1sc(N2N=C3/C(=C\c4ccccc4)CCCC3C2c2ccccc2)nc1C` (centres undefined), the Potency result was “inactive”. As for `COc1cccc(OCC(=O)Nc2ccccc2-c2ccccc2)c1`, the Potency result was “inactive”. Then `Nc1c(C(=O)NCC2CCCO2)c2nc3ccccc3nc2n1-c1ccccc1` (centres undefined), with “inactive”; and `CCc1c(C)c2cc(Cl)c(O)c(CN3CCCC3)c2oc1=O`, with “inactive”; and `O=C(Cc1csc(Nc2nc(S)nc3ccccc23)n1)N1CCN(c2cccc(C(F)(F)F)c2)CC1`, with “inactive”.

`CC(=O)Cn1c(=O)oc2ccccc21`: the Potency entry was “inactive”.

`COc1cc(OC)c(C(=O)OC(C)C(=O)Nc2cc(C(F)(F)F)ccc2Cl)cc1OC` (centres undefined): the Potency entry is “inactive”.

On to `O=C(Nc1ccccc1)Nc1nc(-c2ccc(F)c(F)c2)cs1`, for which the Potency entry is “inactive”. Take `Cc1noc(C)c1S(=O)(=O)Nc1ccc2c(c1)C(=O)N([C@@H](C)CO)C[C@H](C)[C@@H](CN(C)Cc1ccc(C(F)(F)F)cc1)OCCCC[C@H](C)O2`: the Potency is 20 µM (active).

For `CCCCOCCCNC(=O)C[C@@H]1C[C@@]2(C(=O)OC)CCCCC=C2N(Cc2cccc3ccccc23)C1=O`, the Potency is 28.2 µM (active).

As for `NCC12CC3CC(C1)CC(c1ccc(Cl)cc1)(C3)C2`, the Potency was 44.7 µM (active). Consider `CC1(S(=O)(=O)O)CC(=O)c2ccccc2C1=O` (centres undefined), for which the Potency result was “inactive”. Then `CCCCNC(=O)C1(NC(=O)Nc2ccccc2)CCCCC1`, with “inactive”; and `CCCCc1c(-c2ccccc2OC)ncn1CCc1cccc(Cl)c1`, with 31.6 µM (active); and `Oc1c(Cl)cc(Cl)cc1C1=NNC(c2ccc(Cl)cc2)C1` (centres undefined), with “inactive”. The value for `CN(C)c1nc(-c2cccs2)cc(C(F)(F)F)c1C#N` was “inactive”; that for `N#Cc1cc(-c2ccccc2)[nH]c1-c1nccc2ccccc12` was “inactive”; that for `CCOc1ccc(/C=C/C2=Cc3c(sc(NC(=O)CSc4n[nH]c(N)n4)c3C#N)C(C)(C)C2)cc1` was 39.8 µM (active). The value for `CCC(C)n1c(=N)c(C(=O)NC2CCCCC2)cc2c(=O)n3ccccc3nc21` (centres undefined) was “inactive”; that for `COc1ccccc1-c1nnc(-c2ccc(C)cc2)o1` was “inactive”.

For `Cn1cnc([N+](=O)[O-])c1S(=O)(=O)c1cccc(Cl)c1`, the Potency is 8.91 µM (active).

Consider `CCN(CC)CCCNc1cc(C)c(C#N)c2nc3ccccc3n12`, for which the Potency result was “inactive”. The value for `COCc1cc(C)nc2sc(C(=O)Nc3cccc(OC)c3)c(N)c12` was “inactive”; that for `N#Cc1sc2nc(C3CC3)cc(-c3ccc(Cl)cc3)c2c1N` was “inactive”. For the molecule `Cc1cc(/C=c2\sc3nc4ccccc4n3c2=O)c(C)n1-c1ccc(C(=O)O)cc1`, the Potency entry is “inactive”.

Turning to `Cc1cc2nc3c(O)nc(S)nc3nc2cc1NC(=O)C(F)(F)F`, the Potency entry was “inactive”. The value for `COC(=O)c1nc2ccc(N3CCOCC3)cc2c(C)c1C(=O)OC` was “inactive”; that for `COc1ccc([N+](=O)[O-])c(S(=O)(=O)c2ccccc2)n1` was 7.52 µM (active).

On to `COc1ccc2sc(N(CCCN(C)C)C(=O)c3ccc(S(=O)(=O)N4CCCc5ccccc54)cc3)nc2c1`, for which the Potency is 39.8 µM (active). Then `FC(F)(F)c1cccc(NC(S)=NCc2ccc(Cl)cc2)c1`, with “inactive”. For `O=C(Cc1ccccc1)Nc1ncccc1Cl`, the Potency entry is “inactive”. Consider `O=C(N/N=C/c1cccc2cccnc12)[C@H]1C[C@@H]1c1ccccc1`, for which the Potency entry was “inactive”. Then `CCCn1c(=N)c(C#N)cc2c(=O)n3ccccc3nc21`, with “inactive”; and `CN(Cc1cccs1)c1nc(-c2cccnc2)nc2ccccc12`, with “inactive”; and `CCc1cc(=O)oc2c(C)c3c(cc12)CN(CCc1ccccc1)CO3`, with “inactive”. In the case of `Cc1ccc2nc(N3C(=O)C(O)=C(C(=O)c4ccc(C)o4)C3c3cccc(O)c3)sc2c1` (centres undefined), the Potency result was “inactive”.

As for `CCOC(=O)C(CC)Sc1ccc2nnc(-c3cccnc3)n2n1` (centres undefined), the Potency entry was “inactive”.

Turning to `c1ccc(-c2cn3nc4c(nc3n2)CCCC4)cc1`, the Potency result is “inactive”. Then `COc1cc2ccccc2nn1`, with “inactive”; and `CCc1ccc(/C=C(/C#N)c2nc(-c3ccc(C)cc3)cs2)cc1`, with “inactive”. Take `Cc1ccc2nc3c(cc(C(=O)NC4CCCCC4)c(=N)n3C3CCCCC3)c(=O)n2c1`: the Potency result was “inactive”. Take `Cc1cccc(N2CCN(C(=O)c3cc4c(=O)n(C)c5ccccc5c4n3C)CC2C)c1` (centres undefined): the Potency was 39.8 µM (active). For the molecule `CCCCCCn1c(=O)[nH]c2nc3cc(N)c(C)cc3nc2c1=O`, the Potency entry is “inactive”.

Turning to `Cc1ccc(C)c(OCC(O)CN2CCC(CN3C(=O)c4cccc5cccc(c45)C3=O)CC2)c1` (centres undefined), the Potency was 39.8 µM (active). The value for `Cc1cccc(OCCn2cc(/C=N/NC(=O)c3ccncc3)c3ccccc32)c1` was “inactive”.

For `O=C(O)COc1ccc(/C=C/c2nc3ccc([N+](=O)[O-])cc3s2)cc1`, the Potency entry is “inactive”. Then `CCN(C(=O)COC(=O)/C=C/c1ccc2c(c1)OCO2)c1c(N)n(Cc2ccccc2)c(=O)[nH]c1=O`, with “inactive”; and `Cc1cc(/N=C/C=C2/N(C)c3ccccc3C2(C)C)n(CCC#N)n1`, with 15.8 µM (active); and `Cc1ccccc1N1CCN(C2CCCN(C(=O)CSc3ccccn3)C2)CC1` (centres undefined), with “inactive”. In the case of `CCCCOc1ccccc1C1C(C(=O)OC)=CN(CC)C=C1C(=O)OC`, the Potency result was “inactive”. Then `Cc1cccc(CNC(=O)CCCn2nc(C)c3c(C)n(-c4ccccc4)nc3c2=O)c1`, with “inactive”; and `COc1ccc(CC(=O)Nc2ccc3nc(Nc4cccc(Cl)c4)cc(C)c3c2)cc1OC`, with “inactive”.

As to `CC(Sc1nc2ccccc2s1)C(=O)N(C)Cc1ccccc1` (centres undefined), the Potency entry was “inactive”. Consider `CC1C(=O)N2CCCc3cc(NC(=O)CC(C)(C)C)cc1c32` (centres undefined), for which the Potency result is “inactive”.
